Results from paper PMC4336329 (PLoS ONE, 2015).
In all, about 310,000 compounds went through this assay and about 2,200 (0.71%) showed an effect of 50% or more. The effect is printed as a negative number. Shown is part of a subset that was picked to be rich in strong results.

What follows are compounds tested against human ether-à-go-go-related gene (hERG) potassium channel (human, UniProt Q12809) (assay: primary screen, population patch clamp on CHO cells stably expressing hERG; higher = less effect of the substance).
human ether-à-go-go-related gene (hERG) potassium channel, sequence (Q12809 whole entry, looked up): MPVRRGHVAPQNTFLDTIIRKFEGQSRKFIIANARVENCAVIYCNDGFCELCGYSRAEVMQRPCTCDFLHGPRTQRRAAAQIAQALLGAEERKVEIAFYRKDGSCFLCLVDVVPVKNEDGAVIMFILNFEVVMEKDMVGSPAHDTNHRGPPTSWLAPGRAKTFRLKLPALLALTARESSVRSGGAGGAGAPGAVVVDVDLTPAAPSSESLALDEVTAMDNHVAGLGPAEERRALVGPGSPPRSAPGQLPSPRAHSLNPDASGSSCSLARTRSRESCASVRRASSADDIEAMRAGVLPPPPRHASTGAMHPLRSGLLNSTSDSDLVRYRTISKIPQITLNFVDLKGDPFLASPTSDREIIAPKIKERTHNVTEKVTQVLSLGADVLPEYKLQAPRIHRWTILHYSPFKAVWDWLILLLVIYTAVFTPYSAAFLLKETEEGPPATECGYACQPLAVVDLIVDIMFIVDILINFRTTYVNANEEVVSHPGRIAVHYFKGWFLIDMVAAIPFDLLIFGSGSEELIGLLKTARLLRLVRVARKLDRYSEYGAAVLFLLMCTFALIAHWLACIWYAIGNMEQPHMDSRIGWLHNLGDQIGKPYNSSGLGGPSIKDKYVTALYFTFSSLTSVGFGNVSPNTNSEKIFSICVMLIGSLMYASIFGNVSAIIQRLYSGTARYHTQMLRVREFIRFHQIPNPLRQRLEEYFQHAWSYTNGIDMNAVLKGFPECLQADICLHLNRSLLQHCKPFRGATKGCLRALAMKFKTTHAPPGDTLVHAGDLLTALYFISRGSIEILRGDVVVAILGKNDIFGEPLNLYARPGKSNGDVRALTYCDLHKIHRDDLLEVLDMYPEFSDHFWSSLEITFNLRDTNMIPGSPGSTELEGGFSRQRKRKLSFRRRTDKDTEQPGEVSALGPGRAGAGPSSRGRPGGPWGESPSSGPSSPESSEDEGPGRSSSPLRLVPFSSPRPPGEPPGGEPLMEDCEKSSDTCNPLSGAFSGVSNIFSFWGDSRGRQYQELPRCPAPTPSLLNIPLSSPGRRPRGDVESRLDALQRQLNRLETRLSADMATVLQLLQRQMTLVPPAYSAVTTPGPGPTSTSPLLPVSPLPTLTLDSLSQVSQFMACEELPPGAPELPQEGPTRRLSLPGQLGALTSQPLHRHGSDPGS

| Structure (SMILES) | hERG current change (%, negative = inhibition) at 1uM [%] |
| --- | --- |
| CC(NC(=O)COC(=O)/C=C/c1ccco1)c1ccccc1 (centres unmarked) | 8.61 |
| OCC1(CC2CCCCO2)CCN(C/C=C/c2ccccc2)CC1 (centres unmarked) | -2.99 |
| CSc1ccc(S(=O)(=O)N2CCC(C(=O)Nc3ccccc3C(F)(F)F)CC2)cc1 | 11.7 |
| O=c1c2ccccc2nc(-c2ccccc2)n1-c1nccs1 | 11.6 |
| CCN(Cc1ccncc1)C(=O)c1cc(COc2ccc(C)c(C)c2)on1 | -5.56 |
| O=C(Cn1nc(C(=O)O)c2ccccc2c1=O)Nc1ccc2c(c1)C(=O)c1ccccc1C2=O | 6.96 |
| CCN(CC)CCN(C(=O)C1=COCCO1)c1nc2ccc(C)cc2s1.Cl | -34 |
| CC(=O)N1CCN(C(=O)COc2ccc(Br)cc2)CC1 | 3.21 |
| Cc1sc2nc(NCCO)[nH]c(=O)c2c1C | 14.6 |
| NS(=O)(=O)c1ccc(CCNc2nc(CN3CCCCC3)nc3sc4c(c23)CCC4)cc1 | -53 |
| CN(C(=O)c1ccc(Cl)nc1)C1(c2ccccc2Cl)CCCCC1=O (centres unmarked) | 5.36 |
| Nc1cccc2c1C(=O)N(C(=O)c1cccc(S(=O)(=O)N3CCCC3)c1)C2=O | 12.5 |
| COC(=O)c1nnn(-c2nonc2N)c1COc1ccc(C=O)cc1OC | -1.8 |
| CCOC(=O)C1(CCc2ccccc2)CCN(Cc2cccc3nccnc23)CC1 | -19.3 |
| Cc1cc(C(=O)N2CCCC(N3CCN(c4ccc(F)cc4)CC3)C2)no1 (centres unmarked) | -19.1 |
| O=C1CC2(CCN(C(=O)c3cccc(F)c3)CC2)Oc2ccccc21 | -32.6 |
| COc1ccc([N+](=O)[O-])cc1N(CC(=O)Nc1ccccc1C(=O)N1CCOCC1)S(C)(=O)=O | 4.57 |
| CCOC(=O)C1CCN(C2CCN(C(=O)c3oc4c(C)c(C)ccc4c3C)CC2)CC1 | -15.6 |
| O=C(NC(=S)Nc1ccccc1Br)c1ccc2c(c1)OCO2 | -67.9 |
| O=C(CO/N=C/c1ccc(OC(F)F)cc1)NCc1ccc(F)cc1 | -52 |
| O=C(Nc1ccnn1C1CCN(Cc2cccc(F)c2F)CC1)C1CCCC1 | 8 |
| Cc1ccc(S(=O)(=O)N2CCCC2CNC(=O)C(=O)NCCN2CCOCC2)cc1 (centres unmarked) | 16.8 |
| CCOc1ccc(NC(=O)CN2CCN(CC(=O)Nc3ccc(OC)cc3OC)CC2)cc1 | -58.2 |

| Structure (SMILES) | hERG current change (%, negative = inhibition) at 1uM [%] |
| --- | --- |
| O=C(CN1CCN(CC(=O)Nc2ccc(Cl)cc2)CC1)Nc1ccc(F)cc1 | -86.9 |
| O=C(c1ccccc1)c1ccc(OCC(O)CN2CCN(S(=O)(=O)N3CCCCC3)CC2)cc1 (centres unmarked) | -12.6 |
| C/C=C(/C)C(=O)O[C@@H]1c2c(ccc3ccc(=O)oc23)OC(C)(C)[C@@H]1OC(=O)/C(C)=C\C | 9.46 |
| COc1ccc(-c2[nH]ncc2CN(C)CCCN2CCOCC2)cc1F | 12 |
| CC(Oc1ccc(Cl)cc1)C(=O)Nc1ccccc1C(=O)N1CCOCC1 (centres unmarked) | -1.27 |
| CCN(c1ccccc1)c1nc(=O)c2cccnc2s1 | 5.88 |
| CCN1CCN(c2nc(-c3ccccc3)nc3ccccc23)CC1 | -30.4 |
| CCn1cc(CN2CCC(n3nccc3NC(=O)c3ccccc3C)CC2)cn1 | -14.9 |
| Cc1cccc(NC(=O)CN2CCN(C(=O)C3CCC3)CC2)c1C | -7.56 |
| CCC(=O)Nc1ccc2c(c1)nc(CCN1CCN(c3ccccn3)CC1)n2C | 4.59 |
| O=C(COc1ccccc1Cl)NC(=S)Nc1ccc(CN2CCOCC2)cc1 | 15.7 |
| O=c1[nH]cnc2sc(-c3ccccc3)cc12 | 6.92 |
| CSc1nc(NCC(C)C)c2c3c(sc2n1)CN(C)CC3 | -9.92 |
| COc1ccc(-c2cc3ccccc3n2CC(O)CN2CCCCC2)cc1.O=C(O)C(=O)O (centres unmarked) | -74.6 |
| COc1ccc(CCNC(=O)c2cc3c(=O)n4cccc(C)c4nc3n(CC3CCCO3)c2=N)cc1 (centres unmarked) | -79.4 |
| COc1ccc(NC(=O)CN(C)C(=O)CCCc2nc3ccccc3s2)cc1 | -15.7 |
| O=C(NCCN1CCCCC1)c1cc(OCC(F)(F)F)ccc1OCC(F)(F)F | -17.2 |
| COc1ccc(C)cc1NC(=O)C(OC(=O)CNC(=O)c1ccc(Br)cc1)c1ccccc1 (centres unmarked) | 11.1 |
| O=C(OCC(=O)N1CCCC1)c1c2c(nc3ccccc13)CCCCC2 | 9.48 |
| CC(=O)c1ccc(NC(=O)/C(=C\c2ccco2)NC(=O)c2ccco2)cc1 | 4.96 |
| Cc1ccc2c(c1)NC(=O)C(CC(=O)NCCN(CC(C)C)CC(C)C)O2 (centres unmarked) | 0.19 |
| O=C(N/C(=C\c1ccccc1)C(=O)N1CCOCC1)c1cccc(Br)c1 | 18.8 |
| CCN(CC)S(=O)(=O)c1ccc(C(=O)NCc2ccc3[nH]c4c(c3c2)CCCC4)cc1 | 16.4 |

| Structure (SMILES) | hERG current change (%, negative = inhibition) at 1uM [%] |
| --- | --- |
| CN(C)C=Nc1nonc1-c1ccc(Cl)cc1 | 11.2 |
| Cc1ccccc1OCC(=O)Nc1ccccc1C(=O)N1CCCCC1 | -4.24 |
| Cc1cc(Cl)cc(Br)c1OCCCCn1cncn1 | -0.515 |
| COc1ccccc1/C=C/CN1CCCC(CO)(CCc2ccccc2)C1 (centres unmarked) | -31.4 |
| Cc1ccc(C(=O)N/C(=C\c2cccc([N+](=O)[O-])c2)C(=O)NCc2ccncc2)cc1 | -65.3 |
| CCNC(=O)N1CCN(CCCC(c2ccc(F)cc2)c2ccc(F)cc2)CC1.Cl | -90.3 |
| c1ccc2oc(-c3[nH]ncc3CN3CCSCC3)cc2c1 | 9.72 |
| O=C(CSc1nc2[nH]ncc2c(=O)[nH]1)Nc1ccc(F)cc1 | 13.3 |
| COc1cccc(OC)c1OCCCN1CCC(Cc2ccccc2)CC1.O=C(O)C(=O)O | -79.3 |
| O=C(CCCN1C(=O)/C(=C\c2cccs2)SC1=S)NNC(=O)c1ccncc1 | 4.39 |
| O=C(CN1CCN(c2ccccc2O)CC1)Nc1ccc([N+](=O)[O-])cc1Br | 7.54 |
| O=C(Nc1ccc(F)cc1)C(c1ccccc1)N1CCN(CC(=O)N2CCOCC2)CC1 (centres unmarked) | -14.5 |
| CN1CCN(c2ccccc2NC(=O)Cc2ccc(Cl)cc2)CC1 | -59.4 |
| Cc1cc(N2CCOCC2)n2cc(-c3ccc(F)cc3)nc2n1 | -34.9 |
| CS(=O)(=O)Nc1ccc(C(=O)NCc2ccco2)cc1 | 16.3 |
| CCc1ccc2oc(-c3cc(N)ccc3Cl)nc2c1 | 12 |
| CCOC(=O)C1CCN(c2ccc(Cl)nn2)CC1 | 0.0696 |
| CCOc1ccc(CN2CCN(Cc3cccn3-c3nccs3)CC2CCO)cc1 (centres unmarked) | -84 |
| CCN1CCN(c2ccc(S(=O)(=O)N3CCCCC3)cc2NC(=O)c2ccc([N+](=O)[O-])s2)CC1 | -13.8 |
| O=c1c2c3c(sc2nc2n1CCCCC2)CCC3 | 10.9 |
| CCCn1c(SCC(=O)N2CCN(c3ccccc3)CC2)nc2ccccc2c1=O | -4.8 |
| COc1ccc(OCC(O)CNCCNc2nccc(C(F)(F)F)n2)cc1 (centres unmarked) | -6.87 |
| O=C(ON=C1CCN(c2ccc([N+](=O)[O-])cc2)CC1)c1ccccc1 | -26 |

| Structure (SMILES) | hERG current change (%, negative = inhibition) at 1uM [%] |
| --- | --- |
| CCN(CC(=O)Nc1ccc(NC(C)=O)cc1)C(=O)c1cc2c(s1)CCCCC2 | 2.11 |
| Cc1cccc(CN2CCC(C(=O)Nc3cccc(-c4cscn4)c3)CC2)n1 | -4.56 |
| COc1ccc(/C=C/CN2CCN(CC(C)C)C(CCO)C2)cc1 (centres unmarked) | -0.433 |
| COc1ccc2c(c1)N1CCN=C1N2C.Cl | 5.26 |
| O=C(C[n+]1ccc(C(=O)N/N=C/c2ccc(O)cc2)cc1)c1ccccc1.[Br-] | 4.63 |
| CCOC(=O)c1cc(-c2ccccc2)sc1NC(=O)CSc1nnc(N)s1 | 2.01 |
| Cc1cc(Cl)c2oc(C(=O)N3CCN(C(=O)c4ccco4)CC3)c(C)c2c1 | 7.14 |
| COc1ccccc1N1CCN(CC(=O)c2ccc(F)cc2)CC1.Cl | 16.7 |
| CCOC(=O)c1c(NC(=O)c2ccccc2C(=O)O)sc2c1CCC2 | 2.17 |
| COC(=O)c1cc(S(=O)(=O)NCC2CCN(Cc3ccc(Cl)cc3)CC2)c[nH]1 | -59.6 |
| CCOc1ccc2nc(N3CCC(C(=O)N4CCC5(CC4)OCCO5)CC3)sc2c1 | 6.77 |
| COCCN=C1Sc2nc3cc(C)c(C)cc3cc2CN1Cc1cccs1 | 8.08 |
| COc1ccccc1Nc1nc(N)nc(CN2CCN(Cc3ccccc3)CC2)n1 | -76.6 |
| COc1cccc(N2CCN(CC(=O)c3c(C)[nH]c4ccccc34)CC2)c1 | -10.9 |
| OC(COC(c1ccc(F)cc1)c1ccc(F)cc1)CN1CCc2ccccc2C1 (centres unmarked) | -9.74 |
| O=C1C2CCCCN2C(=O)N1CCN1CCN(c2ccc([N+](=O)[O-])cc2)CC1 (centres unmarked) | -69.7 |
| COC(=O)c1ccc(CN2CCC(CO)(Cc3cccc(OC)c3)CC2)cc1 | -45.3 |
| COc1ccc(CCn2c(=N)c(C(=O)NCCN3CCOCC3)cc3c(=O)n4cccc(C)c4nc32)cc1OC | -44.4 |
| C=CCn1c(SCC(=O)N2CCCC2=O)nc2sc(CC)cc2c1=O | -20 |
| Cc1cc(N2CCN(C/C=C/c3ccccc3)CC2)n2ncnc2n1 | -52.2 |
